In the library only some 0.52% were active in any assay of this set; here they are far more common.
USP2a block: USP2a (human) protease inhibition; O75604; USP2 core, Ub-CHOP2 coupled fluorogenic reporter, 485/531; Potency, µM (doses to about 38.3 µM), inactives show at the highest dose activity change, negative = inhibition, hits mostly inhibitors; 330,000 tested, 0.01% active; AID 463254;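 note: plate controls were DMSO wells for no effect and full inhibition by NEM control for full effect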
Target sequence (O75604 whole entry, looked up): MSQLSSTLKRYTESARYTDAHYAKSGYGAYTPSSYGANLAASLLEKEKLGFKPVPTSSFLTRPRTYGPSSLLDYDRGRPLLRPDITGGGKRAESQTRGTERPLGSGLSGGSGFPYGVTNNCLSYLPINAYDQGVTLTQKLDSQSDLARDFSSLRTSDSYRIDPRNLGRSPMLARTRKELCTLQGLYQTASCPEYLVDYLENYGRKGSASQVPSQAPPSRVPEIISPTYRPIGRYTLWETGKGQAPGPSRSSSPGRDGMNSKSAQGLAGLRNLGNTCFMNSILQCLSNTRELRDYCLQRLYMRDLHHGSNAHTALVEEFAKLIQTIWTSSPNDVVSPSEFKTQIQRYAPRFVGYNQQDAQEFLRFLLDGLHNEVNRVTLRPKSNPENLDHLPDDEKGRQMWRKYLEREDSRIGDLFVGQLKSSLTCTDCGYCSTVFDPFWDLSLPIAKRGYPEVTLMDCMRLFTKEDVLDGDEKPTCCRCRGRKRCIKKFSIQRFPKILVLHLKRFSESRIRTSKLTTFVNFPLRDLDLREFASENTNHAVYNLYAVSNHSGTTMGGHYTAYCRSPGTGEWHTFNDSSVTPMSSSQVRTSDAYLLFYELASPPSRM
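USP2 core (10nM final) preincubated 30min RT with compound in 20mM Tris-HCl pH 8.0, 2mM CaCl2, 2mM beta-mercaptoethanol, 0.05% CHAPS; 25nM Ub-CHOP2 plus 25nM reporter substrate added, fluorescence (Ex485/Em531) read after 60min.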
RGS4 inh: inhibitors of human regulator of G protein signaling 4; P49798; Transcreener GDP fluorescence polarization, RGS4-accelerated GTP hydrolysis; Potency, µM (top dose mostly 114 µM), inactives show top-dose activity change, negative = inhibition, most hits filed as inhibitors; 390,000 tested, 0.039% active; AID 504845; note: nearly all actives have a fitted effect of over 75% in size
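MLSMR compounds (23 nl, pin-transferred) preincubated 10 min at room temperature with a 500nM (2x) first reagent, then RGS4 at 900nM (2x) plus Transcreener GDP mix added; fluorescence polarization (620/688 nm) read before and after 90 min at 30 °C.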
KAT2A inh: blocks human GCN5L2 histone acetyltransferase | Q92830 | GCN5L2 HAT assay, ThioGlo1 CoA-SH fluorescence | Potency, µM (doses to about 58.9 µM), for inactives: at the top dose activity change, negative = inhibition, actives largely listed as inhibitors | 390,000 tested, 0.21% active | AID 504327
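Titration-based screen in which CoA formation is detected via maleimide probe ThioGlo1 (50uM) turning fluorescent on thiol reaction; substrates H3(1-25) 75uM and acetyl-CoA 70uM, GCN5L2 20nM, 20 min incubation at room temperature.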
Eya2 phos inh: blocks the phosphatase activity of human Eya2 | 330,000 tested, 0.006% active | O00167 | recombinant Eya2, OMFP fluorescence dephosphorylation (OMFP is methylfluorescein phosphate) | AID 488837 | Potency, µM (highest dose often 76.9 µM), for inactives: at the highest dose activity, negative = inhibition, actives largely listed as inhibitors
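Eya2 (0.2 uM) preincubated 10 min at ambient with compound, then OMFP substrate added at 50 uM; 10 min reaction in 50 mM HEPES pH 7.5, 50 mM NaCl, 5 uM MgCl2, 0.05% BSA, 1 mM DTT. Fluorescence read at Ex 485/Em 525 nm.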
Chronic BCR inh: inhibitors of chronic active B-cell receptor signaling | ABC-DLBCL IkBa-CBG/CBR reporter, luminescence ratio, 4 h | Potency, µM (highest dose often 46.1 µM), without a hit: at the top dose activity change, negative = inhibition, most hits filed as inhibitors | 340,000 tested, 0.05% active | AID 493014; active = well fitted inhibition curve with a large enough effect in the signal ratio, with a control signal flat, not every such curve was filed as active; inconclusive = small, poorly fitted or top-dose-only effect, or effect the other way, or a change in a side signal; the % refers to the signal ratio;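 note: plate controls were basal doxycycline-induced cells for no effect and cells given 10 µM MG132 for full effect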
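Concentration-response series (up to 46 uM) were applied to TMD8 dual-reporter cells for 4 h at 37C with doxycycline. Green/red ratio, after filter-overlap correction, defined %Activity; red signal alone was normalised to basal cells and zero luminescence.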
uPA surface inh: inhibitors of cell surface uPA generation | cell surface uPA generation assay, qHTS | Potency, µM (highest dose often 38.3 µM), for the others: at the top dose activity change, negative = inhibition, actives largely listed as inhibitors | 330,000 tested, 0.31% active | AID 540303; active = well fitted inhibition curve with a large enough effect; inconclusive = small, poorly fitted or top-dose-only effect; inactive = no such curve, though single readings can be large or run the other way; tested in mouse RAW 264.7 cells; note: nearly all actives have a fitted effect of over 55% in size
An asterisk follows results filed as active; ? = inconclusive; · = no result shown; ! = not active in a repeat; [ ] = another dose, or the depositor's remark. Unless noted, calls come from the whole dose curve; as a rule, active = well fitted curve in the direction sought with a large enough effect; inconclusive = small, poorly fitted or top-dose-only effect, or another doubt; inactive = no such curve, though single readings can be large; an effect the other way counts as inactive or inconclusive. Unless noted, % is set by controls: 0 for no effect and ±100 for the full control effect; potency is the fitted concentration of half-maximal effect.

SMILES	USP2a block	RGS4 inh	KAT2A inh	Eya2 phos inh	Chronic BCR inh	uPA surface inh
O=c1cc(-c2ccccc2)n2c(SCc3ccc(F)cc3)nnc2[nH]1	·	-34%	-25%	·	3%	·
COCc1cc(Sc2ccc(Cl)cc2)nc(C)n1	-4%	4%	-3%	7%	?	-3%
CC(C)N(C1=CC(=O)OC12CCCCC2)C(C)C	-1%	-30%	-7%	1%	-5%	2%
COc1ccccc1NC(=O)Cc1noc(CSc2cccc[n+]2[O-])n1	3%	-15%	-4%	-4%	23µM*	-5%
COc1ccc2[nH]cc(CCNc3cc(-c4cccc(C#N)c4)ncn3)c2c1	·	·	-17%	·	·	·
Cc1ccc(S(=O)(=O)N2CCOCC2)cc1C(=O)Nc1nc(-c2ccccn2)cs1	2%	-46%	-5%	2%	-1%	-9%
CCC(Cc1c(I)cc(I)c(O)c1I)C(=O)O (centres undefined)	·	·	22µM*	·	·	·
CC(C)(C)c1nn(-c2ccccc2)c2[nH]c(=O)c(CNc3ccc4c(c3)OCCO4)cc12	-11%	-33%	35µM*	-21%	3%	-7%
O=C(Nc1ccc(Cl)cn1)c1cccc2ccccc12	-1%	-2%	-18%	-3%	?	8.9µM*
COc1ccc2cc1Oc1cc3c(cc1OC)CC[N+](C)(C)C3Cc1ccc(cc1)Oc1c(OC)c(OC)cc3c1C(C2)[N+](C)(C)CC3 (centres undefined)	·	·	20µM*	·	·	·
CN(C)c1ccc(CNC(=O)c2ccc(Cn3c(=O)c4cccn4c4cccnc43)cc2)cc1	·	3%	0%	·	·	·
CSCC[C@H](NC(=O)[C@@H]1CCCN1C(=O)CNC(=O)[C@H](CCCCN)NC(=O)[C@H](Cc1cnc[nH]1)NC(=O)[C@H](CO)NC(=O)[C@H](CC(C)C)NC(=O)[C@H](CCCN=C(N)N)NC(=O)[C@@H]1CCCN1C(=O)[C@H](CCCN=C(N)N)NC(=O)[C@@H]1CCC(=O)N1)C(=O)N1CCC[C@H]1C(=O)N[C@@H](Cc1ccccc1)C(=O)O	·	·	6%	·	·	·
COc1ccc(Oc2ncc3nc(-c4cccs4)c(=O)n(CCC#N)c3n2)cc1	·	·	-20%	·	·	·
CC(=O)C(Cc1ccccc1)(Cc1ccccc1)C(C)=O	0%	0%	-12%	10%	1%	-1%
COc1ccc(-c2cc(C(=O)Nc3cccc(O)c3)no2)cc1	-1%	4%	-4%	-13%	?	5µM*
CCCCNc1c(-c2ccc(SC(C)CC)cc2)nc2ccccn12 (centres undefined)	-2%	14%	?	2%	0%	2µM*
Clc1ccccc1OCc1nc(-c2ccccn2)no1	-1%	2%	-5%	-15%	?	4%
Cc1ccc(S(=O)(=O)N2CCCCC2CCNC(=O)C(=O)NCc2ccccc2)cc1 (centres undefined)	3%	-4%	-7%	7%	?	8.9µM*
C[C@@](N)(C(=O)O)[C@@H]1C[C@@H]1C(=O)O	·	24µM*	-12%	·	·	·
O=C(c1cn(Cc2ccccc2)nc1-c1ccccc1)N1CCN(c2ccccn2)CC1	-2%	4%	-9%	-6%	5%	4.5µM*
O=C(N/N=C/c1ccc([N+](=O)[O-])o1)c1ccc2c(c1)OCO2	0%	-1%	2%	-4%	?	4.5µM*
O=C(CCl)N=c1sccn1Cc1ccccc1Cl	0%	-12%	-7%	13%	?	-5%
Cc1[nH]n(-c2ccccc2)c(=O)c1/C=N/NC(=O)c1cccc(F)c1	-1%	-15%	0%	-12%	?	?
COc1ccc2[nH]c(=O)c(CN(C(=O)c3cccc(Cl)c3)c3cccc(C)c3)cc2c1	·	2%	1%	·	·	·
CC1C(=O)N2CCCc3cc(NC(=O)c4ccccc4Br)cc1c32 (centres undefined)	-1%	-30%	-1%	-8%	23µM*	?
SMILES	USP2a block	RGS4 inh	KAT2A inh	Eya2 phos inh	Chronic BCR inh	uPA surface inh
CC(C)CCNC(=O)C(CC(C)C)NC(=O)C1OC1C(=O)O (centres undefined)	·	·	3%	·	·	·
C/C(=N/NC(=O)COc1cc(C)ccc1C(C)C)C(=O)O	2%	8%	1%	3%	10µM*	-2%
Cc1c(C(=O)N/N=C/c2ccccc2)[nH]c2ccc(Cl)cc12	-2%	-8%	21%	2%	-25%	2.8µM*
COc1ccc(CCNC(=O)CCCn2c(=O)c3ccccc3n(Cc3c(C)cc(C)cc3C)c2=O)cc1OC	·	2%	-4%	·	·	·
N#CC1=C2SCN(C3CCCCC3)CN2C(=O)CC1c1ccc(Br)cc1 (centres undefined)	·	?	35µM*	·	·	·
CCCCN(CC)CCCNC(=O)c1cc2c(=O)[nH]c3ccccc3c2n1C	·	-36%	-4%	·	·	·
O=S(=O)(NCc1ccccc1)c1ccc(-c2cnc(C3CC3)o2)cc1	0%	-12%	-18%	4%	-12%	5.6µM*
Cc1csc(C(C#N)C(=O)c2ccc(S(=O)(=O)N3CCCC3)cc2)n1 (centres undefined)	1%	-9%	1µM*	-13%	1%	0%
COC(=O)c1n[nH]n(-c2ccccc2)c1=O	·	7%	-4%	·	·	·
O=C(c1ccc(Cl)cc1)C1CCN(C(=O)C2CC2)CC1	-8%	4%	14µM*	6%	0%	3%
Cn1nc(-c2ccncc2)nc2c(=O)n(C)c(=O)nc1-2	·	0%	·	·	·	·
O=C(Nc1ccc(Cl)c(Cl)c1)Nc1nccs1	-2%	-10%	2%	4%	-26%	3.2µM*
COc1ccc(Nc2ccccc2C(=O)O)cc1	0%	-42%	-4%	15%	-2%	-6%
O=C(CSc1nnc(NC(=O)c2c(F)cccc2F)s1)NCc1ccco1	-1%	-6%	-7%	-18%	-1%	-6%
C=CCNC(=S)N1CC2(C)CN(C(=S)NCC=C)CC(C)(C1)C2=O	6%	-15%	28µM*	4%	-26%	-10%
CCCOc1cccc(C2c3c(-c4ccccc4O)n[nH]c3C(=O)N2Cc2ccco2)c1 (centres undefined)	·	-16%	-7%	·	·	·
Cc1coc2c1C(=O)C(=O)c1c-2ccc2c1CCCC2(C)C	-2%	?	28µM*	-6%	9%	-30%

Assay outcomes deposited in PubChem BioAssay by National Center for Advancing Translational Sciences (NCATS).
